{"source": "PubChem BioAssay (NCI)", "note": "This is part of a sample that, as a whole, favours compounds with a hit. Of some 79,000 tested, about 15% had one in any assay. Unmarked numbers belong to inactive results. Calls of active or inactive are those of the source. Cut-off read from the data, not from the text of the source: active = growth inhibition above about 70%; inactive = the rest."}
{"experiment": "NCI Yeast Anticancer Drug Screen. Data for the mlh1 rad18 strain (AID 175)", "settings": "S. cerevisiae mlh1 rad18 strain growth inhibition; at 50.0 µM; stronger effect = higher value", "method_in_brief": "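A repair-deficient yeast strain is exposed to test compound, and growth is scored relative to vehicle-treated controls.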"}
{"smiles": "O=C1CSC(c2cccc(O)c2)N1c1nncs1", "note": "(stereo not given)", "growth inhibition": "15.2%"}
{"smiles": "CCCCCCCCCC1CC(=O)OC23CCCC(=O)C12O3", "note": "(stereo not given)", "growth inhibition": "-17.6%"}
{"smiles": "CC(C)NCC(O)COc1c2ccccc2nc2ccccc12", "note": "(stereo not given)", "growth inhibition": "12.9%"}
{"smiles": "CCCOc1ccc(C(=O)C(C(c2ccccc2)N2CCOCC2)N2CCOCC2)cc1", "note": "(stereo not given)", "growth inhibition": "54%"}
{"smiles": "O=S(=O)(OI(O)CC(F)(F)F)C(F)(F)F", "growth inhibition": "39.5%"}
{"smiles": "Nc1ncnc2c1ncn2C1CCC(CP(=O)(O)O)C1", "note": "(stereo not given)", "growth inhibition": "-0.1%"}
{"smiles": "O=C(CC(C(=O)c1cccs1)c1cccs1)c1ccsc1", "note": "(stereo not given)", "growth inhibition": "-4.1%"}
{"smiles": "O=C(C[n+]1ccccc1CCCO)c1ccc(F)cc1", "growth inhibition": "8.45%"}
{"smiles": "CCOC(=O)NCC(C)(C)N(C(=O)OCC)c1ccccc1", "growth inhibition": "-7.7%"}
{"smiles": "O=C(/C=C/c1cccc2ccccc12)c1ccccc1Cl", "growth inhibition": "35.2%"}
{"smiles": "O=C1NC(=O)C(Cc2ccco2)N1", "note": "(stereo not given)", "growth inhibition": "-5.2%"}
{"smiles": "N=C1N=Nc2nc(C(C(=O)c3cccc(O)c3)c3nc4n(c3O)C(=N)N=N4)c(O)n21", "note": "(stereo not given)", "growth inhibition": "28.6%"}
{"smiles": "CCOC(=O)\\C(C#N)=C/C=C(C)/C(C)=C/Nc1ccc([N+](=O)[O-])cc1[N+](=O)[O-]", "growth inhibition": "22.6%"}
{"smiles": "C[C@]1(CO)CCC[C@@]2(C)C1CC[C@H]1CC3C[C@]12CC[C@]3(C)O", "note": "(stereo not given in full)", "growth inhibition": "54.3%"}
{"smiles": "CC(=O)Nc1c(Cl)cccc1[N+](=O)[O-]", "growth inhibition": "5.85%"}
{"smiles": "CCOC(=O)C1C/C(C)=C(/C)SCCCS1", "note": "(stereo not given)", "growth inhibition": "-67.2%"}
{"smiles": "NC(=O)c1cc(Cl)ccc1O", "growth inhibition": "11.6%"}
{"smiles": "O=c1[nH]c(NCc2ccc(Cl)cc2)nc2nc[nH]c12", "growth inhibition": "-46.4%"}
{"smiles": "COc1ccc(C(O)C2CCCN(C)S2(=O)=O)cc1", "note": "(stereo not given)", "growth inhibition": "15.6%"}
{"smiles": "Clc1ccc([I+]c2ccc(Cl)cc2)cc1", "growth inhibition": "97.2% (active)"}
{"smiles": "CCCCCCCCCCCCCCCc1c(NC(C)(CC(C)(C)O)[P+](=O)O)c(=O)n(C)n1C", "note": "(stereo not given)", "growth inhibition": "-33.4%"}
{"smiles": "CC(C)Nc1ncnc2c1cnn2-c1ccccc1", "growth inhibition": "-11.3%"}
{"smiles": "CC(C)(C)c1cc(CCC(=O)Nc2ccc(Cl)cc2)[nH]c(=S)n1", "growth inhibition": "-14.8%"}
{"smiles": "COC(=O)c1c2c(cc3c1CC1(C3)Cc3ccc4c(c3C1=O)CCC4)CCC2", "note": "(stereo not given)", "growth inhibition": "-86%"}
{"smiles": "O=Cc1ccccc1CCn1c(=O)c2cc3c(=O)n(CCc4ccccc4C=O)c(=O)c3cc2c1=O", "growth inhibition": "18.8%"}
{"smiles": "NC(N)=N/N=C(\\c1ccc(Cl)cc1)C1CC1", "growth inhibition": "10%"}
{"smiles": "Cc1ccc(CSCc2c(CSCc3ccc(C)cc3)c(CSCc3ccc(C)cc3)c(CSCc3ccc(C)cc3)c(CSCc3ccc(C)cc3)c2CSCc2ccc(C)cc2)cc1", "growth inhibition": "6.85%"}
{"smiles": "NC(C(=O)O)c1ccccc1", "note": "(stereo not given)", "growth inhibition": "-19.5%"}
{"smiles": "[Mn+2].[Mn+2].c1ccc2c(c1)-c1nc-2nc2[n-]c(nc3nc(nc4[n-]c(n1)c1ccccc41)-c1ccccc1-3)c1cc3c4nc5nc(nc6[n-]c(nc7nc(nc([n-]4)c3cc21)-c1ccccc1-7)c1ccccc61)-c1ccccc1-5", "growth inhibition": "21.8%"}
{"smiles": "Cn1c(=O)c2c(nc(C[N+]3([O-])CCOCC3)n2C)n(C)c1=O", "growth inhibition": "-27.9%"}
{"smiles": "O=C(c1ccccc1)c1ccncc1", "growth inhibition": "-3.1%"}
{"smiles": "CCOC(=O)c1[nH]cnc1N", "growth inhibition": "-3.65%"}
{"smiles": "COc1ccccc1C(=O)NO", "growth inhibition": "-7.55%"}
{"smiles": "CCCC1OCC(O)C(C(O)C(=O)CN(Cc2ccccc2)Cc2ccccc2)O1", "note": "(stereo not given)", "growth inhibition": "3.75%"}
{"smiles": "CCOC(=O)c1c(N)[nH]c(SSc2[nH]c(N)c(C(=O)OCC)c2C(=O)OCC)c1C(=O)OCC", "growth inhibition": "20.3%"}
{"smiles": "O=C(O)Cc1cccc2c(=O)cc(Cc3ccccc3)oc12", "growth inhibition": "-15%"}
{"smiles": "COc1cc([N+](=O)[O-])ccc1C(=O)NC(CCC(=O)O)C(=O)O", "note": "(stereo not given)", "growth inhibition": "-22.1%"}
{"smiles": "CCCCCOc1ccc2ccccc2c1", "growth inhibition": "7.15%"}
{"smiles": "OCC(O)CNc1ncnc2ccccc12", "note": "(stereo not given)", "growth inhibition": "10.2%"}
{"smiles": "Oc1cc(N2CCCC2)ccc1/C=N/N1C(=S)N(c2ccccc2)C(=Nc2ccccc2)C1=Nc1ccccc1", "growth inhibition": "-39.9%"}
